# In all, about 25,000 sequences were measured (“ln(normalized median fluorescence intensity)”: median about 7.1, highest 2% from about 10 on). The list comes from a sample in which the highest values are over-represented; it also holds similar and randomly drawn sequences.
# Tested on: PfSIP2 AP2 domain 1 (GST-tagged)
# Assay: gcPBM binding intensity (ln(normalized median fluorescence intensity)); higher = stronger DNA binding
# Outline: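 For binding intensity, the highest Masliner-normalised natural-log median intensity across replicate spots of either probe orientation was taken. Protein bound to the array was stained with Alexa488 anti-GST antibody and scanned at 488 nm. The protein, GST-tagged P. falciparum DNA-binding domains from E. coli at about 25 μg on average, had been applied for 1 h to an Agilent 4 × 180k array of primer-extended double-stranded 36-bp intergenic genomic probes and negative controls.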
row,Sequence,gcPBM binding intensity (ln)
1,ATATATTATGGGTGTGCACACAATATTTATATGTTC [CACACA_site2270],8.64
2,TACAAAATATATATGACACACATAAAAAAAAGTATA [CACACA_site1373],6.96
3,AAAAGTCTCTTTTTAGTGCACATTTTATTTAAATAT,10.2
4,ATATCAAATAATTTAGTGCACTTTTTTTTTTCTTTT [GTGCAC_site9629],10.4
5,TTTGAGTGCACATACACACAGACATACATTTAAATA [CACACA_site3403],11.9
6,TCAGATCCATAGAAGGTGCAAATAACAAAAATACAA [GTGCAC_site9610],10.9
7,ACAAAAAGTTACATACGTACGTAAAATTGTAATAAA [XGTACX_site2358],6.96
8,ATAAATTCTATGTATACACACATATATAATATATAT [CACACA_site2689],7.26
9,TTTATTTGTGCATATACACACTTAAATATGTTTATT [CACACA_site7772],7.65
10,CACGTGAAAATACAAGCATGCAAGCTTTTTTTTTCT [TGCATGCA_site642],6.53
11,TAATAATTTTATAAAGTGCATAAAAATAAAAATTTT,8.89
12,ATTATACACGCGCGCACACACAACAAAAAAAAAAAA [CACACA_site7630],7.59
13,GTATTCATGCTAAAGGTGCAATAATTTTTATAATAA [GTGCAC_site9603],10.9
14,TTATTTTCTTTCTATGCACACGCACGTATTTGCCCA [CACACA_site9104],7.91
15,TTGTATATATTTCCTTGTACGTAATAATTCTTATTG [XGTACX_site3938],7.19
16,ATTTTTTATATTTAGTGTACATGTTTTAATTTATAA [XGTACX_site7512],7.29
17,AATTTGGTGTGTGTAAAAGTATGTGTCTATATTTAT [GTGCAC_negctrl_site166],7.11
18,ATAAAAAAAAAATAATGTACTTATATATATATATAT [XGTACX_site8282],9.32
19,ATAAAATTATTATATACATGCAAAATTAATATATTG [TGCATGCA_site507],6.84
20,TACAAATATATATGCACACACATATCTGTATATGTG [CACACA_site5663],7.66
21,AATAATATTTATTTTTGTACATATGTGCATTATAAA [XGTACX_site3682],7.13
22,ATATATTCCATAAAGGTGCTGTTAACGTGTCAACGT [GTGCAC_site9402],7.84
23,TTTTGTAGTTTATAAATAAAAGAGAATATGGTGCTT [CACACA_negctrl_site413],7.7

row,Sequence,gcPBM binding intensity (ln)
1,TATATTTTTATGTGTGTGCACAAAATAACAAAATAT [GTGCAC_site9596],9.36
2,AATTATTGTGAAGGGAAAACAAAAAAGTTTATAATT [CACACA_negctrl_site1337],6.87
3,AGTGATACTAATTTTTGTACGCATAAAAGAATATTC [XGTACX_site6055],6.97
4,ATTTAAAAAAGAAAGGTGCATTTCAATAATGTAAAA [GTGCAC_site9585],11
5,ATTATATCATCTAAAACATGCACACATATGTACTCT [TGCATGCA_site949],7.12
6,TAAGAAATAAATAGTACACACATAGACACCCACCCA [CACACA_site8429],7.39
7,TTTTGTTTATGTGTGCATTATATTATATTTTTTATT [TGCATGCA_negctrl_site146],7.83
8,ATATTTTATGTAAAGGTGCAAAACAACATTAAAAAA,10.5
9,TTTTTTATTTTGTGCACACACATAAAAATATAAATA [CACACA_site6497],9.8
10,TATATCTGTTTATATTGTACACATATATATATATAT [XGTACX_site714],9.28
11,TAAGAAATAAATAGTACACACATAGACACCCACCGA [CACACA_site1516],7.3
12,AAAAAAAAATATAACAGTACATAAACATATGAATAT [XGTACX_site7093],6.91
13,TACATACATATATTATGTACATATTTTATTTTTATT [XGTACX_site1642],7.08
14,ATTTATATATATGTATGTACGTATGTGTGTATATGT [XGTACX_site7587],7.73
15,TCACCATATAAACGTGCACACTACAAAAATATATAA [CACACA_site5413],11
16,TATTATATTCTGCTTACACACATATATATATATATA [CACACA_site3060],9.32
17,TACGTTATGTTGAATAGTACAATTTGGTGAACAGGT [XGTACX_site1729],7.51
18,GTGTATTTTCTGCGCACACACATGCAAAAAGAAATA [CACACA_site1148],8.26
19,TTCAAACATATTAATTGTACATACAACAAAACCATG [XGTACX_site5149],7.13
20,TTTTTTTTTTTTTTTGCATGTTGAAAATAAAATTAT [TGCATGCA_site86],6.92
21,TTTATTTATGTGTGGGTGCATATACGTATGATGTAT,10.6
22,TTTTTATTAAGACATGCATGGAAACGCACTATTTTA [TGCATGCA_site999],9.74
23,CATTTTTTGCTTTCAACACACATACAATATATATAA [CACACA_site6127],7.26

row,Sequence,gcPBM binding intensity (ln)
1,TATATATATATATTCACACATAAAAATAAAATAAAA [CACACA_site4774],8.88
2,TTTAATTGATAATGAAGACAATTATATGCATCCAAA [TGCATGCA_negctrl_site138],6.79
3,ATTAAAAAAAAAGAGCGTACAAATAATTACTTCTTT [XGTACX_site8262],6.83
4,ATTATGCACCAACACACACACACACCCCTAAAAAAT [CACACA_site2568],10.8
5,TTGCATATTTCTAATTGTACATTATTTTATTTTATA [XGTACX_site8451],6.96
6,TTTTTGTTATTTTTAGTGCACATTTAAGGGTGTATT,10.4
7,ATATCATCTTCTCTATCATTTTTTTTTTTTTTTTTT [CACACA_negctrl_site1220],7.69
8,AATTTTTTTTTTTTTTTTTCTTTTGTAATAAACCAT [XGTACX_negctrl_site334],6.92
9,AAAAAGAATAAATAAATAAATAAATATATATATATA [GTGCAC_negctrl_site584],9.47
10,CTGTACACTTAAACGGTGCAAAAAGAAAAAAAAGAA,10.9
11,ATATATATGTATATAACATGCAACATTTAATAATAA [TGCATGCA_site1018],7.18
12,TAAAATATTATAAAATGTACAAAACATATAAATATA [XGTACX_site5315],6.8
13,TGTATGTATAATTGAGTGCACAGAAAAAAAAAAGAA,10.5
14,TGTAGTCTGGAGAAAAGTACACAGTATCTGGTAGCT [XGTACX_site2012],6.95
15,TTAACATCTTCGTTGACACACAAAAAAAAAAATAAT [CACACA_site1819],7.1
16,AAAAAAAAAAAAGAAACACACACATTTGTATATAAT [CACACA_site8648],6.93
17,ATTACATACGAGCACACGTAAAAGTATAATATAAAA [GTGCAC_negctrl_site446],6.94
18,AAAAAAAAAAAGTGCACACATAAAAATATGATCTAA [CACACA_site572],11.5
19,TTTTTTTTCAATGGTTGTACAAAGTAAAACAACAAA [XGTACX_site1582],7.2
20,AAAAAAAAAAGAAATTGTACTTTTTGTTTAATAATT [XGTACX_site4681],6.65
21,ATATTATATTATTAATGTACATATATATAATTTTAA [XGTACX_site4974],7.05
22,GGTATTTTCACATATAGTACACAAAAATAAAATAAA [XGTACX_site2139],7.79
23,ACCCATTGCTCACGTGCACACATAGAAAAATAATTC [CACACA_site4389],10.1

row,Sequence,gcPBM binding intensity (ln)
1,ATATATATTATCATTGTGCACTTATTTATATACCTT,10.5
2,TAATGGATTATACGTGCACACATATATACAAATAAA [CACACA_site8116],10.5
3,TACAAACAATTAAACAAACACACATATACATGTATA [CACACA_site2061],6.92
4,ACATATATGTATAATACACACACTAATATATAATTG [CACACA_site1966],7.15
5,TACACCCATAGACACACACACACGCATAAAAAAAAA [CACACA_site8428],7.55
6,GGAAAAAGAAATTAATGTACATGTGGATGTATGAGG [XGTACX_site5468],7.25
7,ATATATATATATATTACACACTTTTTCTTTTTTTTT [CACACA_site2780],9.47
8,TATAAACCCACCTACACACACAACGTAAATGCATTG [CACACA_site2238],7.01
9,TATATATTGTTATATACACACATGTATTTAAAAAAT [CACACA_site5737],6.91
10,AAAAAAAAAAAAAACACACACACACGCACATATACA [CACACA_site7288],7.66
11,ATAAAAATTGATTATACACACGCGCACCCACAACAA [CACACA_site3536],11.2
12,CTATTTAAAATTTGAACACACATTATTTATTTTAAA [CACACA_site3114],6.9
13,TGTATAAAAAACTAATGTACAAATGACAAGATATCT [XGTACX_site4600],6.9
14,TATATAATATATATAGTGCATAAGTTCAAAAGAATA [GTGCAC_site9805],8.73
15,ATTTATATGCACCATTGTACGTTTTATAAAGTTTGG [XGTACX_site3755],10.7
16,TTTATATGTATTAAGTGTACACATATAATGTGTTTG [XGTACX_site6629],7.29
17,GACAATATTAAAACATGTACATGCATTTTATGAATA [XGTACX_site553],7.05
18,TTTTTTTTTAAGTTTGCACACATGGAAGACAAAAAT [CACACA_site2505],7.96
19,AAAAAAAAAAAAAATACACACATATTTTATAGGGGA [CACACA_site3261],7.19
20,TAAAAAAAATCATTCACACATATATGAAAAAAAAAA [CACACA_site5546],6.72
21,ATTTTATATACAAAATGTACATATTTATTATATATG [XGTACX_site6732],6.99
